Assay outcomes deposited in PubChem by National Center for Advancing Translational Sciences (NCATS).
Most compounds without a hit are left out; they make up all but 0.77% or so of the library.
NS1 inh – blocks influenza NS1 protein function. AID 2326. Potency, µM (top dose mostly 46.1 µM). hit rate 0.4% among 270,000; further: actives are rising curves; nearly all actives have a fitted effect of over 50% in size
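A cell-based growth assay was used: compounds that relieve NS1-induced slow growth of budding yeast raise OD600. Assay medium was yeast nitrogen base with ammonium sulphate and -URA supplement, pH 6.0, with 2% galactose.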
LmPK inhibitor – LmPK (Leishmania mexicana) enzyme inhibition. Q27686. purified LmPK, Kinase-Glo ATP luminescence, 1 h. Potency, µM (titrated, usually from 57.5 µM), hits mostly inhibitors. hit rate 0.37% among 290,000; active means well fitted curve in the direction sought with a large enough effect; inconclusive means small, poorly fitted or top-dose-only effect, or another doubt; inactive means no such curve, though single readings can be large; an effect the other way counts as inactive or inconclusive
Target sequence (Q27686 whole entry, looked up): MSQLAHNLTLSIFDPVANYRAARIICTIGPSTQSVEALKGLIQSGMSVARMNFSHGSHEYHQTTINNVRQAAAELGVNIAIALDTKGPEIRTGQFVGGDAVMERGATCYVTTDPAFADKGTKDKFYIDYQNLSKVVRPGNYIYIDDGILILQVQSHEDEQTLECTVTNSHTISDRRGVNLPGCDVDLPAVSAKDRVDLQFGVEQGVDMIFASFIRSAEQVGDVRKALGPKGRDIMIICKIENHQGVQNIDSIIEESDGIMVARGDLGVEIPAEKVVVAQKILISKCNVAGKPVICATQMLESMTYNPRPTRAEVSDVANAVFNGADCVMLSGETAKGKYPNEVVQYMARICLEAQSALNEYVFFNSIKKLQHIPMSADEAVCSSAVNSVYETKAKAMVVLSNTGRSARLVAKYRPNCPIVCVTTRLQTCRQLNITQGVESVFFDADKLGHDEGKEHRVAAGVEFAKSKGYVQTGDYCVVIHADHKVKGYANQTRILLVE
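Purified LmPK (0.1 nM) with 0.5 mM PEP and 0.1 mM ADP in imidazole buffer pH 7.2 with MgCl2/KCl, 1 h at room temperature. ATP formed was read by luciferase luminescence and normalized to no-enzyme and uninhibited controls.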
RE007 growth inh – less growth of the S. pombe RE007 Vpr strain | Potency, µM (top dose mostly 92.2 µM), usual class: inhibitors | AID 651644 | S. pombe RE007 Vpr strain, BacTiter-Glo ATP luminescence, 24 h | hit rate 0.21% among 360,000; active means well fitted falling curve with a large enough effect; inconclusive means small, poorly fitted or top-dose-only effect; inactive means no such curve, though single readings can be large or run the other way; further: nearly all actives have a fitted effect of over 50% in size
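Fission yeast RE007 carrying one integrated HIV-1 vpr copy, seeded at OD 0.01 in PMG+AL medium with 23 nL pinned compound. Grown 24 h at 30 degrees; viability read by BacTiter-Glo luminescence after 5 min.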
Tb PYK inh – blocks Trypanosoma brucei pyruvate kinase; Q57TT1; TbPYK enzyme, Kinase-Glo Plus ATP luminescence, 45 min; Potency, µM (highest dose often 76.8 µM), most hits filed as inhibitors; hit rate 0.12% among 410,000; active means well fitted curve in the direction sought with a large enough effect; inconclusive means small, poorly fitted or top-dose-only effect, or another doubt; inactive means no such curve, though single readings can be large; an effect the other way counts as inactive or inconclusive; further: nearly all actives have a fitted effect of over 50% in size
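T. brucei PYK with substrate was exposed to pin-transferred compounds across a concentration series, then started with 130 uM ADP (final). After 45 min at room temperature, Kinase-Glo Plus luminescence was read, normalized and curve-fitted.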
Flu NS1 inh – influenza NS1 function inhibition validation | influenza NS1 function cell assay, 15-point titration | 1,400 tested, under 10 active | shares compounds with NS1 inh | activity change, negative = inhibition, % at 32.9 µM
PR8 titer – influenza NS1 inhibitors: inhibition of influenza A/PR/8/34 replication; hit rate 30% among 95; MDCK infected influenza A/PR/8/34, virus titer TCID50; stronger effect = lower value; shares compounds with NS1 inh; virus titer (log TCID50), log10 TCID50 at 5 µM; AID 504647; call rule not given here
Each line names hits and unclear results; the compound was inactive in the other large screens (follow-up assays come after a bar, where shown). Unless noted, the call rests on the fitted dose curve.

CC1CCN(S(=O)(=O)c2ccc3c(c2)N(CC(=O)NCCCOC(C)C)C(=O)CO3)CC1	NS1 inh inconclusive | Flu NS1 inh inactive
Cc1ccc(S(=O)(=O)N2CC(=NO)C2)cc1	NS1 inh 6.31µM | Flu NS1 inh inactive
CCc1ccc(NC(=O)C(C)OC(=O)c2cccc(S(=O)(=O)N3CCc4ccccc4C3)c2)cc1 (stereo not drawn)	NS1 inh 14.1µM | Flu NS1 inh inactive
COc1cc([N+](=O)[O-])c2ncsc2c1	none
O=C(NCCN1C(=O)S/C(=C\c2ccc(F)cc2)C1=O)C1CCN(S(=O)(=O)c2cccs2)CC1	NS1 inh inconclusive | Flu NS1 inh inactive
O=C(C[n+]1cccc2ccccc21)c1ccccc1	none
Cc1nn(Cc2ccccc2Cl)c(Cl)c1C(=O)OCC(=O)NC(=O)NC1CCCCC1	NS1 inh 22.4µM | Flu NS1 inh inactive
O=C1CN(C(=O)c2ccc(Br)o2)C(c2ccccc2)c2cc(Br)ccc2N1 (stereo not drawn)	NS1 inh 11µM | Flu NS1 inh inactive
Cc1cc2cc(CNC(=O)c3ccc(S(=O)(=O)N4CCCC4)cc3)ccc2n1C	NS1 inh 10µM | Flu NS1 inh inactive
CCc1nc2ccccc2c(=O)n1NC(=O)c1c(O)c2ccccc2[nH]c1=O	NS1 inh 1.6µM | Flu NS1 inh inactive
CN(C)CS/C(N)=N/[C@H](O)C(Cl)(Cl)Cl	none (no result: LmPK inhibitor, RE007 growth inh, Tb PYK inh)
O=C(NCc1ccccc1)NC1CCS(=O)(=O)C1 (stereo not drawn)	none
CC(C)OC(=O)c1cc2c(ccn2C)n1CC(=O)N(Cc1ccccc1)c1ccccc1	NS1 inh 11µM | Flu NS1 inh inactive
Cc1ccc(C(=O)Nc2ccccc2)cc1S(=O)(=O)Nc1ccccc1	none (no result: NS1 inh, LmPK inhibitor, RE007 growth inh)
COC(CNC(=O)c1ccc(Cn2c(=S)[nH]c3cc4c(cc3c2=O)OCO4)cc1)OC	NS1 inh 6.3µM, LmPK inhibitor inconclusive, Tb PYK inh inconclusive | Flu NS1 inh inactive
COc1ccccc1NC(=O)CSc1nc2nccnc2c(=O)n1CCc1c[nH]c2ccccc12	none (no result: NS1 inh, LmPK inhibitor, RE007 growth inh)
CC(/C=C/C=C(\C)C(=O)O[C@@H]1O[C@H](CO[C@@H]2O[C@H](CO)[C@@H](O)[C@H](O)[C@H]2O)[C@@H](O)[C@H](O)[C@H]1O)=C\C=C\C=C(C)\C=C\C=C(/C)C(=O)O[C@@H]1O[C@H](CO[C@@H]2O[C@H](CO)[C@@H](O)[C@H](O)[C@H]2O)[C@@H](O)[C@H](O)[C@H]1O	none (no result: NS1 inh, LmPK inhibitor, RE007 growth inh)
CCCc1nc2ccccc2c(=O)n1NC(=O)c1c(O)c2ccccc2n(C)c1=O	none
COc1ccc(C2CC(c3ccccc3)=NN2c2ccc(/C=N/NC(=O)c3ccncc3)cc2)cc1 (stereo not drawn)	none
CC(C)Cn1c(N)c(C(=O)COC(=O)c2cc(-c3ccco3)nc3ccccc23)c(=O)n(C)c1=O	NS1 inh inconclusive
Cc1nnc(NC2(C(F)(F)F)C(=O)Nc3c2c(=O)n(C)c(=O)n3C)s1 (stereo not drawn)	NS1 inh inconclusive | Flu NS1 inh inactive
COc1ccccc1NS(=O)(=O)c1cccc(C(=O)N/N=C/c2c(C)nn(-c3ccccc3)c2N2CCCC2)c1	NS1 inh 11.2µM | Flu NS1 inh inactive
CCOC(=O)c1[nH]c(C)c(C(=O)OCC(=O)N2CCc3ccccc32)c1C	none
COc1ccc(C(C)=O)cc1COc1cccnc1[N+](=O)[O-]	NS1 inh inconclusive | Flu NS1 inh inactive
Cc1ccc(C(=O)Nc2ccccc2C(=O)NCc2ccco2)cc1S(=O)(=O)N1CCCCC1	NS1 inh 10µM | Flu NS1 inh inactive
Clc1ccc(-c2csc(N3CCC(c4ccccc4)C3)n2)cc1 (stereo not drawn)	none
CN(C)c1ccc(CN(C(=O)c2cc3ccccc3oc2=O)C2CCS(=O)(=O)C2)cc1 (stereo not drawn)	none
CCC(C)NC(=O)c1cnn(-c2ccc(Cl)cc2)c1C1CCN(C(=O)OC(C)(C)C)CC1 (stereo not drawn)	none (no result: NS1 inh, LmPK inhibitor, RE007 growth inh)
Cn1c(/N=C/c2c(O)ccc3ccccc23)nc2ccccc21	NS1 inh 11.2µM | Flu NS1 inh inconclusive
COc1cc(C(c2c(C(=O)O)[nH]c3ccccc23)c2c(C(=O)O)[nH]c3ccccc23)ccc1OCc1ccccc1	NS1 inh 6.31µM | Flu NS1 inh inactive
O=C1CC(/C=C/c2ccccc2)(C(=O)NC2CCCC2)N1c1ccc(S(=O)(=O)N2CCCC2)cc1 (stereo not drawn)	none
CCc1ccc(NC(=O)CNC(=O)c2cn(-c3ccccc3OC)c(=O)c3ccccc23)cc1	NS1 inh 11.2µM | Flu NS1 inh inactive | PR8 titer inactive
Cc1ccc(CNC(=O)C2CCCN(C(=O)Nc3ccc(F)cc3)C2)cc1 (stereo not drawn)	none
Cc1cc(NC(=O)c2cccc(S(=O)(=O)N3CCCCCC3)c2)n(-c2ccccn2)n1	none
O=C(c1cc2ccccc2oc1=O)N(Cc1ccco1)C1CCS(=O)(=O)C1 (stereo not drawn)	NS1 inh 8.9µM | Flu NS1 inh inactive
O=C(Cn1c(NCCO)nc2ccccc21)NCCc1ccc(F)cc1	NS1 inh 1µM | Flu NS1 inh inactive
Cc1cc(C(=O)Nc2nnc(C3CCCCC3)s2)no1	none
CN1CCC(N(Cc2cccs2)c2ccccc2)CC1	none (no result: NS1 inh, LmPK inhibitor, RE007 growth inh)
O=C(COc1ccccc1Cl)N1CCN(c2ccc([N+](=O)[O-])c(N3CCCCC3)c2)CC1	NS1 inh inconclusive | Flu NS1 inh inactive
Cc1ccc(-c2ccc(S(=O)(=O)N3CCN(C)CC3)cc2)cc1	NS1 inh 11.2µM | Flu NS1 inh inactive
Cn1cc(CN(Cc2ccccn2)C[C@@H]2CCC(=O)N2)c(-c2ccccc2F)n1	none
Cc1onc(-c2ccccc2Cl)c1C(=O)Nc1nnc(-c2cccc([N+](=O)[O-])c2)s1	NS1 inh 10µM | Flu NS1 inh inactive
COCCNC(=O)c1ccc(Cn2c(=S)[nH]c3cc4c(cc3c2=O)OCO4)cc1	Tb PYK inh inconclusive
CC(=O)c1c(C)[nH]c(C(=O)OCC(=O)N2CCc3ccccc32)c1C	NS1 inh 4.47µM | Flu NS1 inh inactive
COCCNC(=S)Nc1ccccc1Cc1ccccc1	none (no result: NS1 inh)
CC(OC(=O)c1cccc(S(=O)(=O)N2CCN(C)CC2)c1)C(=O)Nc1ccc(C(N)=O)cc1 (stereo not drawn)	none (no result: NS1 inh, LmPK inhibitor)
OCc1ccnc2c(O)cccc12	NS1 inh 8.91µM | Flu NS1 inh inactive
Cc1ccc(C(=O)Nc2ccccc2C(=O)O)cc1S(=O)(=O)Nc1ccccc1	NS1 inh 15.8µM | Flu NS1 inh inactive
COc1cccc(C(=O)N2CCN=C2SCc2cccnc2)c1OC	NS1 inh 1.58µM | Flu NS1 inh inactive
